# POLB inh = DNA polymerase beta (human) inhibition; P06746; Pol beta primer extension/strand displacement, fluorescence kinetic; Potency, µM (series often up to 114 µM), without a hit: top-dose activity change, negative = inhibition, most hits filed as inhibitors; 340,000 tested, 1.3% active; AID 485314; also: potency is read from the fitted curve at half-maximal effect; % is scaled to controls: 0 for no effect and ±100 for the full control effect
#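 Human Pol beta at 10 nM; strand-displacement substrate 50 nM final. Compound exposure 15 min at room temperature before start, reaction 10 min at room temperature.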
# POLH inh = inhibitors of human DNA polymerase eta | Potency, µM (series often up to 114 µM), without a hit: at the highest dose activity change, negative = inhibition, usual class: inhibitors | Q9Y253 | AID 588591 | 390,000 tested, 1.2% active | recombinant Pol eta, fluorescent DNA replication assay; also: potency is read from the fitted curve at half-maximal effect; % is scaled to controls: 0 for no effect and ±100 for the full control effect
#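 Pol eta at 10 nM preincubated with compounds 15 min at room temperature; reaction started with fluorescent substrate (50 nM final) and read kinetically at 0 and 10 min.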
# WRN helicase inh = inhibitors of human WRN helicase | WRN helicase unwinding, fluorescent forked duplex, kinetic | 360,000 tested, 0.46% active | AID 651768 | Q14191 | Potency, µM (doses to about 114 µM), inactives show at the top dose activity change, negative = inhibition, most hits filed as inhibitors; also: potency is read from the fitted curve at half-maximal effect; % is scaled to controls: 0 for no effect and ±100 for the full control effect; nearly all actives have a fitted effect of over 55% in size
# Target sequence (Q14191 whole entry, looked up): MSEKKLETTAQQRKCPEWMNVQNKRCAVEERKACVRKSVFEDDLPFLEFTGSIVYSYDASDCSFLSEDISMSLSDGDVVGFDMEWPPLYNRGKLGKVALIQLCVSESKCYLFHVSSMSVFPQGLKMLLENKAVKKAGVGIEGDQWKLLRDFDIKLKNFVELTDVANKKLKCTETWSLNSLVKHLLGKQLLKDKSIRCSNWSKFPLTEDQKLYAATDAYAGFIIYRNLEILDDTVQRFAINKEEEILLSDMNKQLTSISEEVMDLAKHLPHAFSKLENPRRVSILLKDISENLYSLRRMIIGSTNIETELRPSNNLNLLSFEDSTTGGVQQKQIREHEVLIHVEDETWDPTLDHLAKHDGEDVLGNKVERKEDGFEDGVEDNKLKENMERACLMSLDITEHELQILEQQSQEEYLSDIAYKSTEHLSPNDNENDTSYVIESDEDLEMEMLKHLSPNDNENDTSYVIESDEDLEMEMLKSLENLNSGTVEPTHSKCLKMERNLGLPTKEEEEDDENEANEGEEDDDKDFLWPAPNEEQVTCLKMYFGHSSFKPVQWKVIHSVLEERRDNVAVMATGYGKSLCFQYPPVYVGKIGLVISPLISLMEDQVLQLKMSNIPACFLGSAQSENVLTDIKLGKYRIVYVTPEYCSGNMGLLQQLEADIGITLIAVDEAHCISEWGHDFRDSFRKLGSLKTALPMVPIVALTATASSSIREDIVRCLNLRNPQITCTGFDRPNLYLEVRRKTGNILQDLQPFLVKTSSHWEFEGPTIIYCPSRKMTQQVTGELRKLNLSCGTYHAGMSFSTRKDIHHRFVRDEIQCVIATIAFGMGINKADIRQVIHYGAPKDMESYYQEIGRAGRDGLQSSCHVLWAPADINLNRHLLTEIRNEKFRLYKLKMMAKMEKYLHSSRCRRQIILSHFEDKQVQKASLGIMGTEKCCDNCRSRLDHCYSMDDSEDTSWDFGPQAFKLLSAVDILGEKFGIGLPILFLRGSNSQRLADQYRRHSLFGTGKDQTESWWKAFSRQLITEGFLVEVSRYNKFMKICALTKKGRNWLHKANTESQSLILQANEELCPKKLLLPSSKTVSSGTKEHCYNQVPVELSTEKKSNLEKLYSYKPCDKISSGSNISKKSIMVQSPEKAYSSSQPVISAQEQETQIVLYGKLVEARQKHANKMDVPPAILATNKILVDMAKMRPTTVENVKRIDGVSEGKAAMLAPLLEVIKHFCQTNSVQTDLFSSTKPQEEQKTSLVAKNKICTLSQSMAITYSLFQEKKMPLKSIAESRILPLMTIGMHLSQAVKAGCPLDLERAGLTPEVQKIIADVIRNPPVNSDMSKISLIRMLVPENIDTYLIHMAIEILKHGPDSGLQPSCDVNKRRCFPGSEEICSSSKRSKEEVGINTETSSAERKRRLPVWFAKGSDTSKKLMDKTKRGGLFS
#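 Screening of the MLSMR collection measured strand separation of a quenched forked DNA duplex (100 nM) by 20 nM WRN with 2 mM ATP, all final. Compounds were preincubated with enzyme 15 min at room temperature.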
# Pol kappa inh = blocks human DNA polymerase kappa activity | Q9UBT6 | purified Pol kappa, fluorescent DNA synthesis assay, 10 min | Potency, µM (titrated, usually from 107 µM), for inactives: top-dose activity, negative = inhibition, hits mostly inhibitors | 400,000 tested, 0.53% active; also: potency is read from the fitted curve at half-maximal effect; % is scaled to controls: 0 for no effect and ±100 for the full control effect
#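 Kinetic fluorescence screen: compound preincubated 15 min RT with 10 nM enzyme; 50 nM substrate (final) initiates; reads at 0/10 min.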
# Pol iota inh = inhibitors of human DNA polymerase iota; Q9UNA4; Pol iota fluorescent replication assay, 10 min; Potency, µM (highest dose often 115 µM), without a hit: at the highest dose activity, negative = inhibition, hits mostly inhibitors; 390,000 tested, 1% active; AID 588590; also: potency is read from the fitted curve at half-maximal effect
#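 Fluorescent replication assay read twice, at 0 min and 10 min after adding 50 nM (final) substrate. Enzyme (10 nM) and compounds were first incubated 15 min at room temperature; enzyme-free buffer wells were negative controls.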
# PI5P4Ka inh = blocks human PI5P4K alpha kinase activity; 330,000 tested, 1.2% active; max response, %; P48426; AID 652105; PI5P4Kalpha enzyme, ADP-Glo luminescence, 60 min; hits give low values; active = max response of -50% or lower; inconclusive = between -30% and -50%; inactive = -30% or higher; also: value at the top dose of about 77 µM; % is scaled to controls: 0 for no effect and ±100 for the full control effect
#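 Enzyme plus substrate dispensed, test compounds pinned in, then ATP (5 microM final) added. After 60 min at RT, ADP-Glo reagent 1 for 45 min and reagent 2 for 30 min preceded luminescence imaging.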
# The depositor's hits bear a star; u = inconclusive; x = no result shown; [ ] = dose if it differs, or a comment. Sampled rows, rich in hits. Any-hit rate of the full collection: about 2.8%. Unless noted, calls follow the shape of the dose curve; as a rule, active = well fitted curve in the direction sought with a large enough effect; inconclusive = small, poorly fitted or top-dose-only effect, or another doubt; inactive = no such curve, though single readings can be large; an effect the other way counts as inactive or inconclusive.
SMILES,POLB inh,POLH inh,WRN helicase inh,Pol kappa inh,Pol iota inh,PI5P4Ka inh
CCOc1ccc(CCNC(=O)c2nnn(CC(=O)Nc3ccc(C)cc3)c2N)cc1OCC,25µM*,-1%,-12%,u,u,-1
O=C(N/N=C/c1c[nH]c2ccccc12)c1ccc(O)c(O)c1,45µM*,u,u,u,u,u
CCOC(=O)C1CCN(C(=O)CCS(=O)(=O)c2ccc3c(c2)CCN3C(=O)CC)CC1,-11%,-8%,-23%,-16%,12%,5
Cc1nc(NC(=O)CCl)sc1C(=O)N(C)C,21%,9%,2%,-1%,-8%,0
CN(C)S(=O)(=O)N(CC(=O)NCCSc1ccccc1)c1ccccc1,-14%,-12%,x,-9%,10%,x
Cc1cccc(C2NC(=O)c3c(sc4c3CCN(C)C4)N2)c1O (stereo unspecified),12%,-5%,x,0%,47%,x
COc1ccc(C2=Nc3ccccc3NC(=O)C2N(C(=O)c2ccnc3ccccc23)c2ccccc2)cc1 (stereo unspecified),x,x,7%,x,x,-5
O=C(Nc1cccc2c(=O)[nH][nH]c(=O)c12)c1ccc([N+](=O)[O-])cc1,x,x,u,x,x,-65*
O=C(N/N=C/c1ccc(Cl)c([N+](=O)[O-])c1)c1ccc2nc[nH]c2c1,40µM*,u,-26%,-15%,-3%,-16
N[C@@H](CSSC[C@H](N)C(=O)O)C(=O)O,x,x,x,22%[60.1 µM],x,x
O=C(NCc1ccccn1)C1CCN(S(=O)(=O)c2cnc[nH]2)CC1,3%,18µM*,-22%,u,u,-5
CCCCN1C(=O)C(CC(=O)NCCN2CCOCC2)CC(C(=O)N(C)C)=C1C (stereo unspecified),x,1%,-6%,x,x,0
CCOC(=O)C(Cc1c[nH]c2ccccc12)NC(=O)COc1ccc(Cl)cc1 (stereo unspecified),-16%,-21%,x,-19%[60.1 µM],79µM*,x
Nc1nc(NCc2ccc(Cl)cc2Cl)c2[nH]cnc2n1,x,x,x,-1%,-9%,x
CCCCN(C(=O)c1cc(-c2ccco2)nc2ccccc12)c1c(N)n(CCCC)c(=O)[nH]c1=O,x,50µM*,u,79µM*,18µM*,-57*
Cc1sc2nc(SCC(=O)Nc3cccc(C(=O)O)c3)[nH]c(=O)c2c1C,x,u,u,-23%,u,-73*
O=S(=O)(Nc1c(O)ccc2ccccc12)c1cccc2ccccc12,x,-10%,22µM*,-5%,92%,-12
COc1ccc2c(=O)c3c(=O)n(Cc4ccco4)c(-c4ccccc4)nc3oc2c1,-12%,4%,-8%,-10%,1%,x
CCOC(=O)C(=O)Nc1ccc(S(=O)(=O)Nc2nccc(C)n2)cc1,x,u,-1%,x,x,2
COc1cc2c3cc1OCc1c(O)c(OC)cc4c1C(Cc1ccc(cc1)Oc1cc(ccc1O)CC3N(C)CC2)N(C)CC4 (stereo unspecified),x,x,x,-11%,-6%,x
FC(F)c1nc2ccccc2[nH]1,50µM*,0%,9%,-5%,24%,-4
Cc1c(NC(=O)C(C)(C)Oc2ccc(Cl)cc2)cccc1-c1nc2ncccc2o1,0%,-15%,x,-17%,u,x
CCC(C(=O)N(C)Cc1ccccc1)n1nc(C)c2sc3ccccc3c2c1=O (stereo unspecified),u,-9%,x,-13%,5%,x
CNC(=S)N/N=C(\C)c1ccc2c(c1)OCCO2,0%,-19%,2%,-5%,18%,-76*
COc1ccc(NC(=O)CN2CCN(CC(=O)Nc3ccc(OC)cc3)CC2)cc1,-3%,-3%,4%,10%,26%,-5
SMILES,POLB inh,POLH inh,WRN helicase inh,Pol kappa inh,Pol iota inh,PI5P4Ka inh
CCOc1[nH]c(/N=C/c2ccco2)c(C#N)c1C#N,12%,14µM*,-20%[57.1 µM],u,u,u
COc1ccc(NCc2ccc([N+](=O)[O-])s2)cc1,22µM*,-7%,-13%,-27%,-11%,6
COc1ccc(NC(=O)Cn2c(=O)n(-c3ccc(C)cc3)c(=O)c3c2c2cc(C)ccc2n3C)cc1,37%,-9%,x,-11%,-5%,x
Cc1ccc2c(=O)cc(C(=O)NCCc3ccc(S(N)(=O)=O)cc3)oc2c1,u,22µM*,u,-90%,45µM*,-78*
O=C(N/N=C\c1ccc(-c2ccc([N+](=O)[O-])cc2)o1)c1ccc2c(c1)OCO2,3%,-22%,2%,10%,11%,-12
CC(=O)Nc1ccc(NC2=C/C(=N/S(=O)(=O)c3cccs3)c3ccccc3C2=O)cc1,u,u,-9%,-11%,14µM*,1
CCc1ccc(/C=N/Nc2ncnc3nc[nH]c23)cc1,u,-17%,-24%,5%,36%,-56*
CC(=O)c1ccc(NC(=O)c2ccc3nc(-c4ccco4)c(-c4ccco4)nc3c2)cc1,2.8µM*,2.8µM*,25µM*,7.9µM*,3.2µM*,-110*
O=C(Nc1ccc2nc(-c3cccs3)[nH]c2c1)c1cccs1,3%,u,-35%,-11%,u,2
CSc1ccc(C2N=C(c3ccccc3)NO2)cc1 (stereo unspecified),1%,-17%,4%,-2%,31%,3
CCCCCOc1ccc(NC(=O)Cc2csc(C)n2)cc1,-3%,-17%,x,-11%,-8%,x
C/C(=N\OCC(=O)OCC(=O)NCc1ccccc1)c1ccc2c(c1)OCO2,x,20µM*,u,u,40µM*,-11
COc1ccc(CNC(=O)CCCN2C(=O)CSc3c2c(C)nn3-c2ccccc2)cc1,0%,-17%,x,-16%,15%,x
CCCNC(=O)c1nnsc1S(=O)(=O)c1ccc(Cl)cc1,20%,8%,28µM*,-14%,33%,u
c1ccc(Sc2ccncc2)cc1,x,-15%,7%,x,x,-6
C(=Nc1ccc(/C=C/c2ccnc3ccccc23)cc1)c1cccs1,x,x,x,-23%,39%,x
COc1ccc(CCNC(=O)C2COc3ccccc3C2)cc1OC (stereo unspecified),11%,12%,x,-5%[60.1 µM],14%,x
O=C(O)c1ccc(N2C(=O)CCCC2=O)cc1,1%,-5%,0%,4%,-5%,-9
CCCOc1ccc(NC(=O)CC2C(=O)N(c3ccc(C)cc3)C(=O)N2Cc2cccc(OC)c2)cc1 (stereo unspecified),0%,-14%,x,-6%,41%,x
CNc1ccc(Br)cc(C(=O)/C=C/c2cccc(Cl)c2Cl)c1=O,14µM*,45µM*,-9%[11.6 µM],45µM*,6.3µM*,-28
CSc1nc(NCc2ccco2)c2c3c(sc2n1)CN(C)CC3,40µM*,x,x,x,x,x
COc1ccc(N=c2nc(-c3ccccc3)n(-c3ccc(C)cc3)s2)cc1,x,x,x,-10%,12%,x
